One molecule from PubChem BioAssay AID743156 (Broad Institute, 2013) can be followed below.

The test system of the assay is PglD UDP-4-amino-sugar N-acetyltransferase (Campylobacter jejuni). Put plainly: inhibition of C. jejuni PglD N-acetyltransferase – biochemical, DTNB absorbance, single point, cherry-picked samples, confirmation (AID 743156).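 Further: initial rate of CoA release by acetyl transfer from AcCoA to the UDP-4-amino sugar; 0% = median of neutral control wells and 100% = median of positive control wells.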 Particulars: Purified C. jejuni PglD, DTNB absorbance 412 nm; at 20 µM; hits give high values.

A word on the inhibition: it is the change of the read-out against control, counted positive when it falls.

Structures are written as SMILES. The list shows a part of the results. A number with no mark means an inactive call.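 How the source made its calls: active means mean inhibition across replicates of at least 20% with every single replicate also at 20% or more; inconclusive means mean inhibition at least 20% but some replicate falls below 20%; inactive means mean inhibition under 20% and not all replicates reach it.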

Regarding `c1ccc2sc(N3CCNCC3)nc2c1`, the inhibition is 8.98%.
